# Measurements reported in ChEMBL document CHEMBL3988442, “University of Dundee, Small-Polar-MMV Screening Library” (2021).
# For some assays here: Entries with a potency or affinity are not part of this list.
# Key:
# [1] = target: Protein translocase subunit SecA (Escherichia coli (strain K12)) (UniProt P10408); test: Assay to Identify E. coli SecA ATPase Inhibitors; type: functional; set-up: scale not given: direction of the effect not stated beside the values; details: 30 µM
# [2] = target: T1, Ubiquitin-activating enzyme e1, putative (Leishmania donovani (strain BPK282A1)) (UniProt E9BSI1); test: Leishmania donovani Ubiquitin Activating Enzyme (LdE1); type: functional; set-up: scale not given: direction of the effect not stated beside the values; details: 30 µM
# T1 sequence (whole entry): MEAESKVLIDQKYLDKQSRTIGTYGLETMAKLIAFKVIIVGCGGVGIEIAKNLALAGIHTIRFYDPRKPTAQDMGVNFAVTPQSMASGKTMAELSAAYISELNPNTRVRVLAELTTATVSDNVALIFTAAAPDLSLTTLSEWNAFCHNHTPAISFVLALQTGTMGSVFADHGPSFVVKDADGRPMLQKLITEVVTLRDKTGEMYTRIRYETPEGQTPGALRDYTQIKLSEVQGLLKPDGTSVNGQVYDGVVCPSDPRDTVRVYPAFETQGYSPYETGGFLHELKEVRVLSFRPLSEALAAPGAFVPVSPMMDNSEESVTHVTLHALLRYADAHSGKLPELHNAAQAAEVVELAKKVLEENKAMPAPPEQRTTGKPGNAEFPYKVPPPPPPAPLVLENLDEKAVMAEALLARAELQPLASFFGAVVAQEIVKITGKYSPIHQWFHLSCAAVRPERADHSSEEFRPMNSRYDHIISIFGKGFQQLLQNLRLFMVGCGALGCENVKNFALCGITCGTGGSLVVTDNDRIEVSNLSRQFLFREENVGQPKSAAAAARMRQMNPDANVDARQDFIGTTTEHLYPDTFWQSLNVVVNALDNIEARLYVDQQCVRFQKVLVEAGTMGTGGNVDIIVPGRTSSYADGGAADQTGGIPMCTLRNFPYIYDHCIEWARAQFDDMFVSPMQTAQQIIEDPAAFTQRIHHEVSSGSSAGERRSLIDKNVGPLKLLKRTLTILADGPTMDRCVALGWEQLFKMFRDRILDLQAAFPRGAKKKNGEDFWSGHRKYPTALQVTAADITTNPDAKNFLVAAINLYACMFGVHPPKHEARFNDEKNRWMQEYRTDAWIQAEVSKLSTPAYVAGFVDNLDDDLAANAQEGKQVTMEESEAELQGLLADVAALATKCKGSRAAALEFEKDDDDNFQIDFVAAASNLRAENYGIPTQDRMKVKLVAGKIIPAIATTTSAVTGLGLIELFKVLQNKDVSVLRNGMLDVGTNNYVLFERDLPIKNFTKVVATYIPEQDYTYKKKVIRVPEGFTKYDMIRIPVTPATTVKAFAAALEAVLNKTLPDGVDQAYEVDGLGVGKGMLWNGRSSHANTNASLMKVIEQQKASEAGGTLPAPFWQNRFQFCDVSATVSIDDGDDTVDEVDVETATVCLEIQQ
# [3] = target: AMP-activated protein kinase, AMPK (Homo sapiens) (UniProt P54646+O43741+P54619+Q9UGJ0+Q9Y478+Q13131+Q9UGI9); test: AMP-dependent Kinase enzyme assay. An in vitro enzyme assay that detects ADP turnover that is directly proportional to AMPK activity. This uses naive AMPK that is activated during the assay with MK-8722; type: functional; set-up: scale not given: direction of the effect not stated beside the values; details: 30 µM
# [4] = target: Sialic acid-binding Ig-like lectin 9 (Homo sapiens) (UniProt Q9Y336); test: Hs-Siglec9 ALPHAscreen SOP 20170721; set-up: scale not given: direction of the effect not stated beside the values; details: 10 µM
# Chain of Sialic acid-binding Ig-like lectin 9 (Homo sapiens) (Q9Y336 whole entry): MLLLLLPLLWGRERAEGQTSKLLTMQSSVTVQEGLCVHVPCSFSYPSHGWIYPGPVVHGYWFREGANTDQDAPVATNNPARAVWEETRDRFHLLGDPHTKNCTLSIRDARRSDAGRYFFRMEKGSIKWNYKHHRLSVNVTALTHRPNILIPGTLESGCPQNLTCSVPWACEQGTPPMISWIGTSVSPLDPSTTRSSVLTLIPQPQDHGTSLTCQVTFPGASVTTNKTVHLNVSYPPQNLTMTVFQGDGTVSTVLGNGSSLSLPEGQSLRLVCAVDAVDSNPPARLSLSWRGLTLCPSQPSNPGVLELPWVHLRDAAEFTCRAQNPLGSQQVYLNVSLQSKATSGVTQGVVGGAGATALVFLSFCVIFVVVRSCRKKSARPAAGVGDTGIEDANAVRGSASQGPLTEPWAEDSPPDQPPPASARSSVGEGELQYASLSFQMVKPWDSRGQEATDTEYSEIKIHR
# Trypanosoma cruzi = test: Trypanosoma cruzi phosphomannomutase and mannose-1-phosphate guanylyltransferase assay; type: functional; set-up: scale not given: direction of the effect not stated beside the values; details: 10 µM
# [5] = target: T2, Arginase-2, mitochondrial (Homo sapiens) (UniProt P78540); test: in vitro enzyme assay to detect the production of urea directly proportional to the activity of Arginase II; type: functional; set-up: scale not given: in the data most compounds retested in dose-response had high values
# T2 sequence (whole entry): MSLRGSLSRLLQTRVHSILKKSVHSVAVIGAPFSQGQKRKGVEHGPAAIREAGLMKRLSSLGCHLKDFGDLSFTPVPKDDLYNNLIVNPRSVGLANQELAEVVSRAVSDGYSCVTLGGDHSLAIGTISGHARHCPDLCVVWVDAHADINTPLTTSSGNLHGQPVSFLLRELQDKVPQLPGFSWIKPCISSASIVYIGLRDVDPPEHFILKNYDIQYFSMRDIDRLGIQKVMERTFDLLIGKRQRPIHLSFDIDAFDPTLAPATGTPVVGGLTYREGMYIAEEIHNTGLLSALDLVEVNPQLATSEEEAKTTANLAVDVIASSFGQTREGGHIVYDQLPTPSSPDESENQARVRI
# [6] = target: T3, Proteasome subunit beta (Trypanosoma cruzi) (UniProt O96673); test: Trypanosoma cruzi proteasome chymotrypsin-like activity (TcProtChymo) assay.; type: functional; set-up: scale not given: in the data most compounds retested in dose-response had high values; details: 9.37 µM
# T3 sequence (whole entry): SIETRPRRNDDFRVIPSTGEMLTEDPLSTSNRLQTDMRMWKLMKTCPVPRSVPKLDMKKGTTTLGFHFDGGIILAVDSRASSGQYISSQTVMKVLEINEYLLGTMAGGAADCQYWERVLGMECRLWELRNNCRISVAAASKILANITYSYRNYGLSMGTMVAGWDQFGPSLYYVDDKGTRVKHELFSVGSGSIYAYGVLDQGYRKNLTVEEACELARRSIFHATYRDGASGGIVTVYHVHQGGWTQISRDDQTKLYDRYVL
# Homo sapiens = species on record: Homo sapiens; test: To identify inhibition of the IFN signalling (Jak-Stat) pathway via expression of an eGFP reporter gene under the control of an IFN-stimulated response element (ISRE) containing MxA promoter.; type: functional; set-up: scale not given: direction of the effect not stated beside the values; details: 30 µM
# [7] = target: T4, Tyrosyl-tRNA synthetase, putative (Trypanosoma cruzi (strain CL Brener)) (UniProt Q4DSP6); test: Trypanosoma cruzi tyrosyl tRNA synthetase (TcYRS) _High Tyrosine SOP; type: functional; set-up: scale not given: in the data most compounds retested in dose-response had high values; details: 30 µM
# T4 sequence (whole entry): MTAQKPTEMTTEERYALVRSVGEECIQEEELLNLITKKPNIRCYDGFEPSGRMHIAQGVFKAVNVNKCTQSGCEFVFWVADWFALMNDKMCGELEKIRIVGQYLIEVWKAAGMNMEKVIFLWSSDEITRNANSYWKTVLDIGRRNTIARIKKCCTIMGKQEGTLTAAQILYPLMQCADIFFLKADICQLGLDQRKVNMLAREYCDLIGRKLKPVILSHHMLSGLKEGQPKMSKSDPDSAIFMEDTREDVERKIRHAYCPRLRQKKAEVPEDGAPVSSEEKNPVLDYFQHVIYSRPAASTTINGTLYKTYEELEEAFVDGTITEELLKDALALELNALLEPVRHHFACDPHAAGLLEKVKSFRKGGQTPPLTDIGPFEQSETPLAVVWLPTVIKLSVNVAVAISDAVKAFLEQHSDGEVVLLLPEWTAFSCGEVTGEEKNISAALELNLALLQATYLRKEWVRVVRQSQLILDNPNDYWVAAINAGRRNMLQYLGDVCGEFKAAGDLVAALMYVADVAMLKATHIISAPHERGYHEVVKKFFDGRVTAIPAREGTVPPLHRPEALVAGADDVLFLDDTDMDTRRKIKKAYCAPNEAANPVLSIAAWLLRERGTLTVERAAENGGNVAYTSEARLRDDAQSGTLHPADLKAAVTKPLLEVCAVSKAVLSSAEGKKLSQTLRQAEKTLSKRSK
# [8] = target: T4, Tyrosyl-tRNA synthetase, putative (Trypanosoma cruzi (strain CL Brener)); test: Trypanosoma cruzi tyrosyl tRNA synthetase (TcYRS) SOP; type: functional; set-up: scale not given: direction of the effect not stated beside the values; details: 30 µM
# [9] = target: Chromo domain-containing protein 1 (Saccharomyces cerevisiae (strain ATCC 204508 / S288c) (Baker's yeast)) (UniProt P32657); test: ScCHD-1 Enzyme Inhibition Assay; type: functional; set-up: scale not given: in the data most compounds retested in dose-response had high values; details: 30 µM
# Chain of Chromo domain-containing protein 1 (Saccharomyces cerevisiae (strain ATCC 204508 / S288c) (Baker's yeast)) (P32657 whole entry, the tested form may be a part): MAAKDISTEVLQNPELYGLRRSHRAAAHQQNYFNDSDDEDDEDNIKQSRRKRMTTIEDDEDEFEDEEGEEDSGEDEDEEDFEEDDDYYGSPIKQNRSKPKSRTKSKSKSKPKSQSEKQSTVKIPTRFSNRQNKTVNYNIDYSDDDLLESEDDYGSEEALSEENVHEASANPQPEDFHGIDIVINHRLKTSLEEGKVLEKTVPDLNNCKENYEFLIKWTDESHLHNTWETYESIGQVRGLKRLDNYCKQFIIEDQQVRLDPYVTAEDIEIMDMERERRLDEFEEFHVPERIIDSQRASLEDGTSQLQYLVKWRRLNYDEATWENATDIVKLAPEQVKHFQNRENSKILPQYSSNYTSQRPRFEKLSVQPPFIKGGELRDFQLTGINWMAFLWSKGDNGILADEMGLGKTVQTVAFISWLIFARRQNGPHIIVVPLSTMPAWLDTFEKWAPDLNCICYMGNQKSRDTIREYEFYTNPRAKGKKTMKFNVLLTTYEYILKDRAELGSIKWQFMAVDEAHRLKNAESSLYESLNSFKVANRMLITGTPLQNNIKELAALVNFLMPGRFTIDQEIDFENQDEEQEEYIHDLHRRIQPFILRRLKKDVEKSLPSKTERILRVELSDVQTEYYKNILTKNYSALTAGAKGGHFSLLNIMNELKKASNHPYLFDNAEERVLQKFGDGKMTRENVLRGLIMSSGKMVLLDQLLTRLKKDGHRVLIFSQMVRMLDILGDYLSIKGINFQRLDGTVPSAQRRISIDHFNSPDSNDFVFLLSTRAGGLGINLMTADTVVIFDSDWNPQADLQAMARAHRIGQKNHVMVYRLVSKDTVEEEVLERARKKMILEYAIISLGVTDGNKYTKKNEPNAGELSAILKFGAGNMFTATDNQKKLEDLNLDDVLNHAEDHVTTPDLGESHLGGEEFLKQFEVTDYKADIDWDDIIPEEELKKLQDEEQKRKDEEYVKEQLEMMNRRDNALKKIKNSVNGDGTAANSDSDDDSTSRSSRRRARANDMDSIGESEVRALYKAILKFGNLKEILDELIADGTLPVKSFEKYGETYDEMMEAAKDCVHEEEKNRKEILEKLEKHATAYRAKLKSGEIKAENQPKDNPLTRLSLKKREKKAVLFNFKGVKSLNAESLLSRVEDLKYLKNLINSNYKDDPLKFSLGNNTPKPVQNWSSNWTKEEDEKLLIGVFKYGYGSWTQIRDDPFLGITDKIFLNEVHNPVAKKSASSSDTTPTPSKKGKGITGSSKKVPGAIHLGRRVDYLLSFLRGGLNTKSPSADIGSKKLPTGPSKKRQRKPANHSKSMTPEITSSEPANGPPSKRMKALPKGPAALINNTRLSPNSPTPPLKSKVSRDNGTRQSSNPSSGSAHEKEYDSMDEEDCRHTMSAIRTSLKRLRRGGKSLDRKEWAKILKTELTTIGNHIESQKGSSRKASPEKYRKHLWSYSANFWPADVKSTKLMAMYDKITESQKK
# [10] = target: T5, Methionyl-tRNA synthetase, putative (Leishmania donovani (strain BPK282A1)) (UniProt E9BF75); test: Leishmania donovani Methionine tRNA synthetase (LdMetRS):v7. Dose response assay; type: functional; set-up: conc 80 nM, time 150 minutes
# T5 sequence (whole entry): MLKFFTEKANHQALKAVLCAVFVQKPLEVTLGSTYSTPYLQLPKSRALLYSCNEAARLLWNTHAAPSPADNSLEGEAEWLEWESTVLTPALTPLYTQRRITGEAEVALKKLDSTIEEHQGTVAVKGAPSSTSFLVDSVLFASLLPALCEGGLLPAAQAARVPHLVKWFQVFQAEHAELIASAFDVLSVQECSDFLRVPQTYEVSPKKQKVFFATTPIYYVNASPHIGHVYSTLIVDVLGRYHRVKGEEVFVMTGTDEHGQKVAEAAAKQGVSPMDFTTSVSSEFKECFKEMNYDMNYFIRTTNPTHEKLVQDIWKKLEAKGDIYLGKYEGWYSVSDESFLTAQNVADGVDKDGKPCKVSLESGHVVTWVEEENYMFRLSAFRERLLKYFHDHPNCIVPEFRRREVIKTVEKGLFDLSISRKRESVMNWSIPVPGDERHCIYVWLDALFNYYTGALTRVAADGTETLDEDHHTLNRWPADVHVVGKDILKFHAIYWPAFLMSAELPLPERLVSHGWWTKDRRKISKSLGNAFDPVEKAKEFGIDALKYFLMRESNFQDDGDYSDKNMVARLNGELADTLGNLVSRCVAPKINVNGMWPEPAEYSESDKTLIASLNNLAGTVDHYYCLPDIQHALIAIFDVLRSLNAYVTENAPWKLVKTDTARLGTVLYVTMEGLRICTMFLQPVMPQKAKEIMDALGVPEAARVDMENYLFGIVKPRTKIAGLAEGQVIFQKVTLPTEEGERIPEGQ
# Chain of Protein translocase subunit SecA (Escherichia coli (strain K12)) (P10408 whole entry): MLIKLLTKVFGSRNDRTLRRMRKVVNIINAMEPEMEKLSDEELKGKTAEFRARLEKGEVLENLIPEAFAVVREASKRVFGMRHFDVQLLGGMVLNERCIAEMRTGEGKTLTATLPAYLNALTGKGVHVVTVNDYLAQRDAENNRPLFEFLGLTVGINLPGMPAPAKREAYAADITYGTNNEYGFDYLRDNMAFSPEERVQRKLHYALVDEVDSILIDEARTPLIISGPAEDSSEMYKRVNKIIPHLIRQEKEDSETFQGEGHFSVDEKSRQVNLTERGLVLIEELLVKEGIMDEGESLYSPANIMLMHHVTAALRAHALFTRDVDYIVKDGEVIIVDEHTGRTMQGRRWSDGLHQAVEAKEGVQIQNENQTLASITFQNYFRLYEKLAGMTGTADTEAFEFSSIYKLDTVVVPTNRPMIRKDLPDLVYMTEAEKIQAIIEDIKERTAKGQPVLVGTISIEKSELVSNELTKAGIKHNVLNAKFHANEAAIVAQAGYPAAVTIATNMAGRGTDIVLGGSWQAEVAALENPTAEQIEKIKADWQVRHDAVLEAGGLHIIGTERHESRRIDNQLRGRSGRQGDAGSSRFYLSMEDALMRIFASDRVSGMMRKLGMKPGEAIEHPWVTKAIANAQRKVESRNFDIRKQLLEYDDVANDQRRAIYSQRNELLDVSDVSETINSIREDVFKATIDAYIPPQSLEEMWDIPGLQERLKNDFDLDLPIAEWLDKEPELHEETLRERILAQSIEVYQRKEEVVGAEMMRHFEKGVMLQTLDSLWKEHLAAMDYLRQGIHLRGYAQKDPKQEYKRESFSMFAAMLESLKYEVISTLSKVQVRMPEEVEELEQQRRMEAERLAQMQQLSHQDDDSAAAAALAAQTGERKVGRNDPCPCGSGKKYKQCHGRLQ
SMILES,Percent Effect [1],Percent Effect [2],Percent Effect [3],Percent Effect [4],Percent Effect (Trypanosoma cruzi),Percent Effect ([5]; 30 µM),Percent Effect ([5]; 33.3 µM),Percent Effect [6],Percent Effect (Homo sapiens),Percent Effect [7],Percent Effect [8],Percent Effect [9],PXC50 ([10]; MAX_EFFECT 8.551068884),PXC50 ([10]; MAX_EFFECT 14.26056338),PXC50 ([10]; MAX_EFFECT 33.25415677),PXC50 ([10]; MAX_EFFECT 41.72535211),PXC50 ([10]; MAX_EFFECT 10.70496084),PXC50 ([10]; MAX_EFFECT 13.5770235)
Cc1ccccc1-c1cncc(C2CCN(C(=O)CN(C)C)CC2)n1,-4.06%,6.76%,14.4%,-6.59%,-4.74%,-1.62%,-8.59%,9.83%,19.1%,0%,1.3%,-14.4%,,,,,,
c1ccc(COC2CCN(c3cncc(-n4cccn4)n3)CC2)cc1,-2.59%,5.41%,-5.76%,-7.06%,4.3%,,2.08%,19.2%,14.3%,8.91%,13.4%,-2.69%,< 4,< 4,,,,
Cn1cc(CC2CCN(C(=O)NCCc3cccc(O)c3)C2)cn1 (stereo not drawn),-1.93%,0%,11.8%,1.28%,-3.8%,5.95%,-2.37%,11%,-12%,5.32%,7.79%,-2.6%,,,,,,
Cc1nnc(NCC2(c3ccc(Cl)cc3Cl)CCOCC2)c(C#N)c1C,-4%,0%,-11.6%,42.2%,12.2%,,1.91%,8.97%,10.4%,5.82%,2.44%,-12.2%,,,< 4,< 4,,
Cc1nc(NCc2nnc(C)n2C)c2c(CC(C)C)csc2n1,,,1.71%,,,,,,,,,,,,,,< 4,< 4
